Results filed as inconclusive are left out. Active and inactive are the calls of the source. Rule for the calls: active = hit-call score of the fitted dose curve at least 0.9, where 1 is the maximum; inconclusive = response in the unintended direction; inactive = score below 0.9.

A short description of this assay: ATG_XTT_Cytotoxicity: Cytotoxicity Assessment in the Attagene TRANS-FACTORIAL HepG2 Assay (AID 2283584).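 For AC50: cells exposed to compound for 24 h before reading; active means loss of viability signal versus DMSO baseline.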 The method, boiled down: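 HepG2 human liver cells, transiently transfected with multiple GAL4-UAS reporter units, were dosed and read at 24 h by XTT as cell number. Loss of signal was fitted relative to DMSO negative control baseline.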
Turning to `O=C/C(Cl)=C(/Cl)C(=O)O`, the compound was classed as inactive.

For the compound `CC(C)(COCC1CO1)COCC1CO1` (configuration not stated), the result was inactive.

For the compound `CC(C)N(C(=O)CCl)c1ccccc1`, the AC50 – broadly, the concentration giving half of the maximal activity seen – is 31.2 µM (active). Take `Cc1ccc(CCl)cc1`: the outcome was inactive. Same read-out and setting: in the case of `OC(Cc1ccccc1Cl)(Cn1cncn1)C1(Cl)CC1` (configuration not stated) it was “inactive”. Still for that read-out and setting: the same measure for `C1CCC(C2CCCCC2)CC1`: “inactive”; for `Cc1ccc(OP(=O)(Oc2ccc(C)cc2C)Oc2ccc(C)cc2C)c(C)c1`: “inactive”.
